Laboratory results taken from the supplement of paper PMC8285479.
Counter-ions that a name gives are not always drawn. ± gives the standard deviation of the averaged measurements. Whole data set: some 1,900 compounds, median “normalised cell viability (NPI; 0 = phenylarsine oxide control, 1 = DMSO control)” near 1, cut for the lowest 2% near 0.039. Only a selection was taken, and the lowest values are over-represented in it overall.

Test system: NCI-H1944
Assay: normalised cell viability (NPI; 0 = phenylarsine oxide control, 1 = DMSO control) (fraction of DMSO control); NCI-H1944 is a non-small cell lung cancer line; higher = more viable cells (less compound toxicity)
Conditions: 6 days
[1] = glucocorticoid arm: hydrocortisone 2.75 uM co-treatment, compound 1 µM
[2] = glucocorticoid arm: hydrocortisone 2.75 uM co-treatment, compound 5 µM
[3] = glucocorticoid arm: hydrocortisone 2.75 uM pre-treated 2 days and continued, compound 1 µM
[4] = glucocorticoid arm: hydrocortisone 2.75 uM pre-treated 2 days and continued, compound 5 µM
[5] = glucocorticoid arm: vehicle, compound 1 µM
[6] = glucocorticoid arm: vehicle, compound 5 µM
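Also: CTB read-out in 384-well plates, triplicate wells, NPI normalised per plate against 1 µM phenylarsine oxide (0) and 0.1% DMSO (1) controls.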

## CN[C@@H]1C[C@H]2O[C@@](C)([C@@H]1OC)n1c3ccccc3c3c4c(c5c6ccccc6n2c5c31)C(=O)NC4 [Staurosporine]
[1]
  normalised cell viability: 0.0825 ± 0.0098
[2]
  normalised cell viability: 0.0186 ± 0.003
[3]
  normalised cell viability: 0.246 ± 0.01
[4]
  normalised cell viability: 0.0923 ± 0.017
[5]
  normalised cell viability: 0.0216 ± 0.0022
[6]
  normalised cell viability: 0.00445 ± 0.0013

## C[C@@H](N)Cc1cnc[nH]1 [Histamine, R(-)-alpha-methyl-, dihydrochloride]
[1]
  normalised cell viability: 0.997 ± 0.0027
[2]
  normalised cell viability: 0.997 ± 0.011
[3]
  normalised cell viability: 1
[4]
  normalised cell viability: 0.994 ± 0.014
[5]
  normalised cell viability: 0.9917 ± 0.0045
[6]
  normalised cell viability: 0.9963 ± 0.0032

## NC(CP(=O)(O)O)C(=O)O (racemic) [(±)-2-Amino-3-phosphonopropionic acid]
[1]
  normalised cell viability: 0.993 ± 0.0066
[2]
  normalised cell viability: 0.9903 ± 0.0093
[3]
  normalised cell viability: 1.005 ± 0.0087
[4]
  normalised cell viability: 1 ± 0.013
[5]
  normalised cell viability: 0.9877 ± 0.0049
[6]
  normalised cell viability: 0.998 ± 0.013

## CCc1c(C(=O)OC)ncc2[nH]c3cc(OC)c(OC)cc3c12 [Methyl 6,7-dimethoxy-4-ethyl-beta-carboline-3-carboxylate]
[1]
  normalised cell viability: 1.01 ± 0.016
[2]
  normalised cell viability: 1.023 ± 0.0058
[3]
  normalised cell viability: 1.01 ± 0.01
[4]
  normalised cell viability: 1.03 ± 0.01
[5]
  normalised cell viability: 0.9997 ± 0.0091
[6]
  normalised cell viability: 1.003 ± 0.0058

## COc1cc(CC(C)N)c(OC)cc1I (racemic) [(±)-DOI hydrochloride]
[1]
  normalised cell viability: 1.01 ± 0.01
[2]
  normalised cell viability: 0.983 ± 0.023
[3]
  normalised cell viability: 0.998 ± 0.013
[4]
  normalised cell viability: 1.02 ± 0.01
[5]
  normalised cell viability: 0.998 ± 0.0035
[6]
  normalised cell viability: 0.994 ± 0.004

## Oc1ncc(N(CCCl)CCCl)c(O)n1 [Uracil mustard]
[1]
  normalised cell viability: 0.972 ± 0.007
[2]
  normalised cell viability: 1.06 ± 0.011
[3]
  normalised cell viability: 1.043 ± 0.0058
[4]
  normalised cell viability: 1.033 ± 0.0058
[5]
  normalised cell viability: 0.244 ± 0.021
[6]
  normalised cell viability: 1.01 ± 0.011

## C[C@@]12C(=O)OC(=O)[C@]1(C)[C@H]1CC[C@@H]2O1 [Cantharidin]
[1]
  normalised cell viability: 0.9967 ± 0.0035
[2]
  normalised cell viability: 0.00641 ± 0.0033
[3]
  normalised cell viability: 1.05 ± 0.021
[4]
  normalised cell viability: 0.12 ± 0.057
[5]
  normalised cell viability: 0.9873 ± 0.0032
[6]
  normalised cell viability: 0.00459 ± 0.0027

## CN(N=O)c1ccc(O)c(O)c1 [Me-3,4-dephostatin]
[1]
  normalised cell viability: 1.017 ± 0.0058
[2]
  normalised cell viability: 1.01 ± 0.017
[3]
  normalised cell viability: 1.007 ± 0.0058
[4]
  normalised cell viability: 1.05 ± 0.086
[5]
  normalised cell viability: 1.01 ± 0.011
[6]
  normalised cell viability: 1.02 ± 0.01

## CCCN1CCC[C@@H](c2cccc(C#N)c2)C1 [S(-)-DS 121 hydrochloride]
[1]
  normalised cell viability: 1.017 ± 0.0058
[2]
  normalised cell viability: 0.972 ± 0.034
[3]
  normalised cell viability: 1.01 ± 0.01
[4]
  normalised cell viability: 0.985 ± 0.033
[5]
  normalised cell viability: 1.02
[6]
  normalised cell viability: 1.04 ± 0.047

## NCc1cc(O)no1 [Muscimol hydrobromide]
[1]
  normalised cell viability: 1.006 ± 0.0069
[2]
  normalised cell viability: 0.993 ± 0.015
[3]
  normalised cell viability: 1.01 ± 0.013
[4]
  normalised cell viability: 0.992 ± 0.031
[5]
  normalised cell viability: 1.01
[6]
  normalised cell viability: 1.003 ± 0.0061

## CCCN1CCC[C@@H]2Cc3n[nH]cc3C[C@H]21 (racemic) [(±)-Quinpirole dihydrochloride]
[1]
  normalised cell viability: 1.013 ± 0.0058
[2]
  normalised cell viability: 1.01 ± 0.036
[3]
  normalised cell viability: 0.893 ± 0.19
[4]
  normalised cell viability: 1.03 ± 0.01
[5]
  normalised cell viability: 1.013 ± 0.0058
[6]
  normalised cell viability: 1.01 ± 0.011

## CCCN1CCC[C@@H]2Cc3n[nH]cc3C[C@H]21 [(-)-Quinpirole hydrochloride]
[1]
  normalised cell viability: 0.982 ± 0.006
[2]
  normalised cell viability: 0.992 ± 0.018
[3]
  normalised cell viability: 0.867 ± 0.22
[4]
  normalised cell viability: 1.01 ± 0.016
[5]
  normalised cell viability: 0.985 ± 0.0087
[6]
  normalised cell viability: 0.9927 ± 0.0045

## CCN(CCCl)CCOC(C)=O [Acetylethylcholine mustard hydrochloride]
[1]
  normalised cell viability: 1.01 ± 0.015
[2]
  normalised cell viability: 1.02 ± 0.034
[3]
  normalised cell viability: 1.01 ± 0.013
[4]
  normalised cell viability: 1.11 ± 0.061
[5]
  normalised cell viability: 0.995 ± 0.0046
[6]
  normalised cell viability: 1.01 ± 0.015

## N.N.[Cl][Pt][Cl] [Cisplatin]
[3]
  normalised cell viability: 1.01

## Cn1c(CCCC(=O)O)nc2cc(N(CCCl)CCCl)ccc21 [bendamustine hydrochloride]
[1]
  normalised cell viability: 1.02 ± 0.011
[2]
  normalised cell viability: 0.348 ± 0.02
[3]
  normalised cell viability: 1.007 ± 0.0058
[4]
  normalised cell viability: 0.7867 ± 0.0031
[5]
  normalised cell viability: 0.9937 ± 0.006
[6]
  normalised cell viability: 0.0218 ± 0.0032

## O=[N+]([O-])c1ccc(O[C@@H]2O[C@H](CO)[C@@H](O)[C@H](O)[C@H]2F)c([N+](=O)[O-])c1 [2,4-Dinitrophenyl 2-fluoro-2-deoxy-beta-D-glucopyranoside]
[1]
  normalised cell viability: 0.9917 ± 0.004
[2]
  normalised cell viability: 0.989 ± 0.02
[3]
  normalised cell viability: 0.991 ± 0.023
[4]
  normalised cell viability: 0.974 ± 0.03
[5]
  normalised cell viability: 0.9807 ± 0.0021
[6]
  normalised cell viability: 0.9817 ± 0.0064

## Cc1o[nH]c(=O)c1CC(N)C(=O)O (racemic) [(±)-AMPA hydrobromide]
[1]
  normalised cell viability: 0.995 ± 0.016
[2]
  normalised cell viability: 0.983 ± 0.016
[3]
  normalised cell viability: 0.999 ± 0.0095
[4]
  normalised cell viability: 0.994 ± 0.025
[5]
  normalised cell viability: 0.982 ± 0.0027
[6]
  normalised cell viability: 0.98 ± 0.007

## CC(N)c1cccc(Cl)c1Cl (racemic) [(±)-2,3-Dichloro-alpha-methylbenzylamine hydrochloride]
[1]
  normalised cell viability: 1.006 ± 0.0075
[2]
  normalised cell viability: 1.02 ± 0.011
[3]
  normalised cell viability: 1.003 ± 0.0064
[4]
  normalised cell viability: 1.013 ± 0.0058
[5]
  normalised cell viability: 0.9993 ± 0.0097
[6]
  normalised cell viability: 1.001 ± 0.0081

## CCCCN1[C@@H]2CC[C@H]1CC(OC(c1ccc(F)cc1)c1ccc(F)cc1)C2 (some centres undefined) [JHW 007 hydrochloride]
[1]
  normalised cell viability: 0.969 ± 0.017
[2]
  normalised cell viability: 0.629 ± 0.055
[3]
  normalised cell viability: 0.987 ± 0.011
[4]
  normalised cell viability: 0.969 ± 0.011
[5]
  normalised cell viability: 0.993 ± 0.003
[6]
  normalised cell viability: 0.228 ± 0.12

## CC(N)C(O)c1ccc(O)c(O)c1 (single isomer, unassigned; (-)) [(-)-alpha-Methylnorepinephrine]
[1]
  normalised cell viability: 1.01 ± 0.012
[2]
  normalised cell viability: 0.971 ± 0.044
[3]
  normalised cell viability: 0.995 ± 0.013
[4]
  normalised cell viability: 0.958 ± 0.034
[5]
  normalised cell viability: 0.9967 ± 0.0058
[6]
  normalised cell viability: 0.9977 ± 0.0032

## C/C=C(/C)C(=O)O[C@H]1C(C)=C2[C@H]([C@@H]1OC(=O)CCCCCCC)[C@@](C)(OC(C)=O)C[C@H](OC(=O)CCC)[C@@]1(O)[C@H]2OC(=O)[C@@]1(C)O [Thapsigargin]
[1]
  normalised cell viability: 0.0778 ± 0.015
[2]
  normalised cell viability: 0.0411 ± 0.016
[3]
  normalised cell viability: 0.215 ± 0.062
[4]
  normalised cell viability: 0.101 ± 0.029
[5]
  normalised cell viability: 0.0393 ± 0.014
[6]
  normalised cell viability: 0.00585 ± 0.0031

## Clc1ccc(N2CC3CCC(C2)N3)nn1
[1]
  normalised cell viability: 1.003 ± 0.0064
[2]
  normalised cell viability: 0.979 ± 0.012
[3]
  normalised cell viability: 0.9903 ± 0.0074
[4]
  normalised cell viability: 0.9827 ± 0.004
[5]
  normalised cell viability: 0.9863 ± 0.0075
[6]
  normalised cell viability: 0.9843 ± 0.0086

## C[C@@H]1O[C@@H](O[C@H]2C[C@@H](O)[C@]3(CO)[C@H]4[C@H](O)C[C@]5(C)[C@@H](C6=CC(=O)OC6)CC[C@]5(O)[C@@H]4CC[C@]3(O)C2)[C@H](O)[C@H](O)[C@H]1O [Ouabain]
[1]
  normalised cell viability: 0.00947 ± 0.006
[2]
  normalised cell viability: 0.00628 ± 0.0019
[3]
  normalised cell viability: 0.0931 ± 0.013
[4]
  normalised cell viability: 0.07 ± 0.028
[5]
  normalised cell viability: 0.00711 ± 0.0021
[6]
  normalised cell viability: 0.00424 ± 0.002

## C[C@@H]1O[C@@H](O[C@H]2C[C@@H](O)[C@]3(CO)[C@H]4[C@H](O)C[C@]5(C)[C@@H]([C@@H]6COC(=O)C6)CC[C@]5(O)[C@@H]4CC[C@]3(O)C2)[C@H](O)[C@H](O)[C@H]1O [Dihydroouabain]
[1]
  normalised cell viability: 1.027 ± 0.0058
[2]
  normalised cell viability: 0.0138 ± 0.013
[3]
  normalised cell viability: 1.01 ± 0.015
[4]
  normalised cell viability: 0.143 ± 0.081
[5]
  normalised cell viability: 0.98 ± 0.017
[6]
  normalised cell viability: 0.00677 ± 0.002
